Screening results from PubChem BioAssay.
Sampled rows, rich in hits. Any-hit rate of the full collection: about 3.1%.
S16 viability: cytotoxicity in S16 Pmp22-F2sN Schwann cells | 43,000 tested, 0.48% active | Potency, µM (highest dose often 57.5 µM), without a hit: at the highest dose activity change, negative = cytotoxicity, most hits filed as cytotoxic | S16 Pmp22-F2sN Schwann cells viability, CellTiter-Glo, 24 h; also: nearly all actives have a fitted effect of over 65% in size
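CellTiter-Glo counter-screen, qHTS, 1536-well. Cells: S16(c9) Pmp22-F2sN, 500-1,000/well in DMEM + 10% FBS. Cpd 23 nL pin transfer, 24 h, 37C/5% CO2. Read: luminescence, CCD imager.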
PMP22 txn: PMP22 gene transcription modulation. S16 Pmp22-F2sN Schwann cells (luciferase reporters placed in the Pmp22 gene), FLuc/NLuc coincidence luminescence, 24 h. Potency, µM (doses to about 57.5 µM), for the others: at the highest dose activity change, negative = inhibition, hits mostly inhibitors. 43,000 tested, 2% active. AID 1508649; active = clear falling dose curves in both reporters; inconclusive = both reporters move, but less clearly or upward; inactive = either reporter flat; the % is the NLuc reporter signal
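Schwann cells carrying the coincidence reporter were exposed to library compounds for 24 h at 37C, then lysed and read for FLuc and, after quenching, NLuc luminescence on a CCD imager.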
OvCa metastasis: inhibitors of ovarian cancer cell adhesion and invasion in omental model | SKOV3ip1-GFP adhesion/invasion on 3D omental model, fluorescence | Potency, µM (series often up to 45.8 µM), for inactives: top-dose activity change, negative = inhibition, actives largely listed as inhibitors | 46,000 tested, 0.1% active;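 also: plate controls were DMSO wells for no effect and tomatine positive control wells for full effect; nearly all actives have a fitted effect of over 65% in size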
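qHTS, 4-pt dose (0.36-46 umol/L); SKOV3ip1-GFP, 1,200 cells/well, no FBS; primary omental fibroblast/mesothelial co-culture 48 h pre-grown; 2 h RT + 16 h 37 C; PBS wash, 4% PFA; GFP count 488/509 nm.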
p53null 39C tox: p53 null cell cytotoxicity, nonpermissive temperature; 55,000 tested, 0.97% active; Potency, µM (doses to about 46.1 µM), for the others: at the top dose activity, negative = cell killing, actives largely listed as cytotoxic; H1299 p53-null (neo) cells, 39C, ATPlite viability, 24 h; AID 904;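 also: 0% = DMSO only and -100% = full killing by 100 µM tamoxifen; nearly all actives have a fitted effect of over 50% in size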
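Luminescent ATP signal reported cell survival after H1299 lines (neo, p53 null; or p53 A138V) received up to 46 uM compound and 24 hr incubation at 39C.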
p53null 32C kill: kills p53 null cells at the permissive temperature; H1299-neo p53 null cells, ATP luminescence, 24 h, 32C; Potency, µM (highest dose often 46.1 µM), without a hit: at the highest dose activity change, negative = cytotoxicity, most hits filed as cytotoxic; 55,000 tested, 0.62% active;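 also: 0% = DMSO only and -100% = full killing by 100 µM tamoxifen; nearly all actives have a fitted effect of over 55% in size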
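Cytotoxicity: H1299-neo (no p53), 32C, 24 h treatment. Concentrations up to 46 uM. Readout cellular ATP, luminescence. Normalization to DMSO basal and tamoxifen 100 uM maximal kill.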
pS6 MEF inh: mTORC1 pathway inhibition measured by phospho-rpS6; AID 493208; Tsc2-/- p53-/- MEF, phospho-rpS6 immunofluorescence/PI, 24 h; 44,000 tested, 0.78% active; Potency, µM (highest dose often 38.3 µM), inactives show at the top dose activity change, negative = inhibition, hits mostly inhibitors;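 also: plate controls were DMSO for no effect and rapamycin for full effect; nearly all actives have a fitted effect of over 50% in size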
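Tsc2-/-, p53-/- MEFs (empty-vector stable line) in DMEM + 10% FBS were treated with compounds 24 h at 37 degree Celsius, fixed, and immunostained for phospho-rpS6 (Alexa-488) with propidium iodide counterstain. Laser-scanning cytometry gave % positive cells, normalized against 7.5 nM rapamycin and DMSO.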
Numbers without * were called inactive; i = inactive; ? = inconclusive; . = not tested or not shown. Unless noted, calls follow the shape of the dose curve; as a rule, active = well fitted curve in the direction sought with a large enough effect; inconclusive = small, poorly fitted or top-dose-only effect, or another doubt; inactive = no such curve, though single readings can be large; an effect the other way counts as inactive or inconclusive. Unless noted, % is scaled to controls: 0 for no effect and ±100 for the full control effect; potency is read from the fitted curve at half-maximal effect.

SMILES	S16 viability	PMP22 txn	OvCa metastasis	p53null 39C tox	p53null 32C kill	pS6 MEF inh
Cc1cc(OCCCS(C)(=O)=O)cc(C)c1-c1cccc(COc2ccc3c(c2)OC[C@H]3CC(=O)O)c1	.	.	-9%	.	.	.
Cc1nc2cccnc2n1-c1cccc(C(=O)N2CCN(c3ccc(Cl)cc3)CC2)c1	?	16µM*	-10%	-3%	-1%	-15%
CCOCCCNC(=O)c1ccc(-n2c(-c3ccccc3)cc3c2CCCC3)cc1	?	?	8%	25%	24%	-13%
O=C(Nc1ccc2oc(-c3cc(Br)ccc3Cl)nc2c1)c1ccc2ccccc2c1	22µM*	?	-26%	?	-9%	-14%
CCOc1ccc(Nc2nc(-c3c(C)nc4ccccn34)cs2)cc1	.	.	12%	.	.	.
Cc1ccc(-n2c(=O)c3ccc(C(=O)NCc4ccco4)cc3n(Cc3ccccc3Cl)c2=O)cc1	-18%	-15%	-14%	-5%	16%	9%
OCCN1C[C@H](O)[C@@H](O)[C@H](O)[C@@H]1CO	.	.	-1%	.	.	.
CCOC(=O)N1c2ccc(C(F)(F)F)cc2[C@@H](N(Cc2cc(C(F)(F)F)cc(C(F)(F)F)c2)C(=O)OC)C[C@H]1CC	.	.	4%	.	.	.
Nc1nc(=O)n([C@H]2C[C@H](O)[C@@H](CO)O2)cc1F	.	.	27%	.	.	.
Cc1noc(/C=C/N(C)C)c1S(=O)(=O)N1CCCC(C(=O)Nc2ccc(F)cc2F)C1 (centres undefined)	2%	-40%	-6%	18%	36%	18µM*
CCOc1ccccc1N1CC(c2nc3ccccc3n2CCCCOc2cc(C)ccc2C)CC1=O (centres undefined)	12%	-24%	-2%	13µM*	?	-11%
COc1ccc(-c2cn3cccnc3n2)cc1NC(=O)Nc1cc(C)ccc1C	?	?	?	16µM*	?	-18%
CCCN1C(=O)C(O)(CC(=O)c2ccc(C(C)C)cc2)c2ccccc21 (centres undefined)	?	-15%	-8%	-6%	4%	13µM*
COc1ccc(CCN2C(=O)c3[nH]nc(-c4ccccc4O)c3C2c2cccc(OC)c2)cc1 (centres undefined)	?	?	-31%	19%	6%	15µM*
Cc1cc(C)c(S(=O)(=O)NCC(c2cccs2)S(=O)(=O)c2ccccc2)c(C)c1 (centres undefined)	13µM*	?	?	5%	32%	?
COc1ccc(CCC(=O)Nc2nc3ccc(Cl)cc3s2)cc1OC	.	.	18%	.	.	.
COc1cc(OC)c(NS(=O)(=O)c2c(C)nc3sc(C)cn3c2=O)cc1Cl	?	?	5%	20µM*	-6%	-8%
COc1ccc(OC)c(NC(=O)CSc2c3c(nc4cc(Cl)ccc24)CCCC3)c1	?	?	-4%	57%	-5%	3%
CCOc1ccc(NC(=O)Cc2ccc(NC(=O)N3CCCCc4ccccc43)cc2)cc1	14µM*	-10%	-1%	-15%	-3%	-4%
Cc1ccnc(NC(=O)/C=C/c2cccs2)c1	.	.	.	.	10µM*	.
Cc1c(C(=O)OC2CCCCCC2)[nH]c2c1C(=O)CC(c1ccccc1Cl)C2 (centres undefined)	-22%	?	-20%	24%	25%	-25%
CCCCOc1c(C(=O)c2c(F)cc(C)cc2F)cnc2n[nH]cc12	.	.	27%	.	.	.
N=c1n(CCO)c2ccccc2n1CCOc1ccc(F)cc1	.	.	3%	-3%	-2%	?
COc1cc(OC)c(C=CS(=O)(=O)Cc2ccc(OC)c(NCC(=O)O)c2)c(OC)c1	.	.	24%	.	.	.
Cc1ccc(CNc2ncnc3c2nc2n3CCCC2)cc1	-3%	-33%	25%	-13%	-12%	-1%
SMILES	S16 viability	PMP22 txn	OvCa metastasis	p53null 39C tox	p53null 32C kill	pS6 MEF inh
O=C1c2c(O)cc(O)cc2O[C@H](c2cc(O)c(O)c(O)c2)[C@H]1O	.	.	-3%	.	.	.
CCc1ccc(OCC(=O)Nc2ncn[nH]2)c(Br)c1	-3%	-13%	13%	1.3µM*	2µM*	-4%
C[C@@H]1CC(=O)NN=C1c1ccc(NN=C(C#N)C#N)cc1	.	.	-5%	.	.	.
CCN1CCN(c2cc(C)c3cc(NC(=O)c4ccc(OC)c(OC)c4)ccc3n2)CC1	20µM*	?	0%	-5%	2%	?
OC[C@H](Cc1ccccc1)Nc1nc(Oc2ccc3c(c2)CCC3)nc2c1ncn2Cc1ccc(-c2ccccc2)cc1	.	.	22%	.	.	.
Cc1ccc(-c2c(C)n3c4c(=O)n(C)c(=O)n(C)c4nc3n2CCO)cc1	?	4.8µM*	4%	-4%	-4%	-29%
Cc1c(Cl)cccc1Nc1nn2c(=O)c3ccc(C(=O)N(C)Cc4ccccc4)cc3nc2s1	1%	-25%	0%	-1%	-6%	0%
